The whole screen tested about 63,000 compounds, of which about 1,100 (1.7%) were called active. The sample holds actives, similar compounds and a random draw of the others, so the mix is not that of the screen. Cut-off read from the data, not from the text of the source: active = cytotoxicity above about 50%; inactive = the rest. Entries with a potency or affinity are not part of this list.
Assay: HPDE-C7 pancreatic duct cell viability loss – fluorescence, HTS (AID 430);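 note: cells exposed to compound for 48 hours before viability readout; 0% = vehicle and 100% = reference cytotoxic drug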
Settings: HPDE-C7 pancreatic duct cells viability, at 10 µM, hits give high values

| SMILES | cytotoxicity |
| --- | --- |
| COc1ccc(NC(=O)C2CCCN2S(=O)(=O)c2cccc3cccnc23)c(OC)c1 (configuration not stated) | 5.8% (inactive) |
| CCOC(=O)N1CCN(c2c(-c3ccc(C(C)C)cc3)c(=O)c2=O)CC1 | 1.3% (inactive) |
| COc1ccc(-n2cnnc2SCC(=O)c2cc(C)n(Cc3cccs3)c2C)cc1 | 0.5% (inactive) |
| CCCCCSc1nc(N2CCOCC2)c2c(c1C#N)CC(C)(C)OC2 | 1.7% (inactive) |
| COc1cccc(C2=NOC(C(=O)NCc3ccco3)C2)c1 (configuration not stated) | 40.7% (inactive) |
| COc1cccc(-c2cc(C(F)(F)F)nc(N3CCCCC3)n2)c1 | -12.8% (inactive) |
| COc1ccc(N2CCN(CC(O)c3c[nH]c4ccc(OC)cc34)CC2C)cc1 (configuration not stated) | 41.3% (inactive) |
| COC(=O)Nc1nc2ccc(Sc3ccccc3)cc2[nH]1 | 60.6% (active) |
| Nc1nc(CSc2ncn(-c3ccccc3)n2)cs1 | 15.3% (inactive) |
| CCOc1ccc(-n2nnnc2SCC(=O)c2ccccc2)cc1 | 59.8% (active) |
| O=C1N(S(=O)(=O)c2ccccc2F)C(=O)C2(CCCC2)N1S(=O)(=O)c1ccccc1F | -2.1% (inactive) |
| COc1ccc(OC)c(NC(=O)c2cc3n(n2)C(C(F)(F)F)CC(c2ccc4c(c2)OCO4)N3)c1 (configuration not stated) | 44.5% (inactive) |
| CC(=O)c1cccc(S(=O)(=O)N(CCCO)Cc2cc3ccc(C)cc3[nH]c2=O)c1 | -3.7% (inactive) |
| CC(=O)Nc1ccc(S(=O)(=O)NCC(C)NS(=O)(=O)c2ccc(NC(C)=O)cc2)cc1 (configuration not stated) | -20% (inactive) |
| O=C(C1CCN(Cc2ccc(F)cc2)CC1)N(CCO)Cc1ccccc1 | 2.8% (inactive) |
| CC(C)c1nc2sc3c(SCC(=O)NCc4ccco4)ncnc3c2c2c1CCC2 | 5.7% (inactive) |
| COc1cc(S(=O)(=O)N2CCCC3(CCCCC3)C2)ccc1-n1cnnn1 | 78.1% (active) |
| O=C(O)C1CC(=O)N(c2ccc(F)cc2)C1 (configuration not stated) | -16.5% (inactive) |
| Cc1[nH]c(=O)[nH]c(=O)c1NC(=O)CSc1ncccc1-c1nc2ccccc2[nH]1 | 3% (inactive) |
| COc1ccccc1N(CC(=O)Nc1ccc2c(c1)OCO2)S(=O)(=O)c1ccccc1 | 7.5% (inactive) |
| Nc1c(S(=O)(=O)c2ccccc2)c2nc3ccccc3nc2n1/N=C/c1ccco1 | 69% (active) |

| SMILES | cytotoxicity |
| --- | --- |
| CCOC(=O)N1CCN(c2ncnc3c2[nH]c2ccc(OC)cc23)CC1 | -5% (inactive) |
| CC1CCCN(S(=O)(=O)c2ccc(S(=O)(=O)N3CCCN(Cc4ccccc4)C3)cc2)C1 (configuration not stated) | 3.7% (inactive) |
| C=CCn1c(=O)c(C(=O)Nc2nnc(C)s2)c(O)c2ccccc21 | 7.8% (inactive) |
| CCC(C)NC(=O)C1c2cc(OC)c(OC)cc2C(=O)N(C)C1c1ccc(OC)cc1 (configuration not stated) | -7.8% (inactive) |
| Cc1cc(C(=O)CSc2nnc(NCc3ccccc3)s2)c(C)n1C | 58% (active) |
| Cc1ccc(-c2noc(CCC(=O)NCCCN3CCN(c4cccc(Cl)c4)CC3)n2)cc1 | -6.5% (inactive) |
| O=S(=O)(Nc1cccc2cccnc12)c1ccc(S(=O)(=O)N2CCCC2)cc1 | 57.1% (active) |
| O=C(O)CCc1ccc(-c2cccs2)n1CC1CCCO1 (configuration not stated) | -6.9% (inactive) |
| CSc1nc(-c2ccco2)cc(-c2ccccc2)c1C#N | -2.3% (inactive) |
| COc1cccc(C(=O)/C=C/Nc2cc(C)ccc2O)c1 | 65.2% (active) |
| CC(=O)N1CCc2cc(S(=O)(=O)NC(CC(C)C)C(=O)Nc3cc(C)ccn3)ccc21 (configuration not stated) | -6.7% (inactive) |
| CN(C)C(=O)N1CCC(C(=O)NCc2ccccc2)CC1 | -9.6% (inactive) |
| C=CCSC1=N/C(=C\C=C\c2ccco2)C(=O)S1 | 45.9% (inactive) |
| O=C(OCc1cc(-c2ccccc2)no1)c1ccc2ccccc2n1 | -17.4% (inactive) |
| Cc1ccc(S(=O)(=O)c2c(N)n(/N=C/c3ccco3)c3nc4ccccc4nc23)cc1 | 38.7% (inactive) |
| CCOC(=O)c1c(NC(C)=O)sc2c(O)cccc12 | 21.8% (inactive) |
| COC(=O)c1cc(COC(=O)c2cccnc2SC)oc1C | -9.4% (inactive) |
| COc1ccc(Cl)cc1NC(=O)C1CCCN(S(=O)(=O)c2cccc3nonc23)C1 (configuration not stated) | -12.6% (inactive) |
| Cc1nn2c(-c3ccc(Cl)cc3Cl)nnc2s1 | -9.3% (inactive) |
| CCn1cc(Br)c(C(=O)N(C)Cc2ccccc2)n1 | -2.4% (inactive) |
| O=C(O)c1[nH]c2ccc(Cl)cc2c1CC(=O)N1CCN(c2ccccc2)CC1 | 5.3% (inactive) |

| SMILES | cytotoxicity |
| --- | --- |
| CC(C)OCCCNc1ncnc2c1cnn2-c1ccccc1 | 26.6% (inactive) |
| CC(O)C(=O)NCCOCCOCCNC(=O)C(C)O (configuration not stated) | -5.5% (inactive) |
| Cc1nnc(SCC(=O)Nc2ncc(Cc3ccc(F)cc3)s2)n1N | -7.7% (inactive) |
| COc1ccccc1-n1c(SC)nc(O)cc1=O | 4.6% (inactive) |
| CC(=O)OCCNc1cc(N2CCN(C)CC2)c2noc3c2c1C(=O)c1ccccc1-3 | 7.3% (inactive) |
| O=C1CCC(=O)N1CC(=O)N1c2ccccc2Sc2ccccc21 | -7.4% (inactive) |
| CC(=O)N1CCN(C2c3cccc4cccc(c34)C2NS(=O)(=O)c2ccccc2)CC1 (configuration not stated) | -18.7% (inactive) |
| COC(=O)c1cc(=O)n(Cc2ccc3c(c2)OCO3)c(=Nc2ccccc2)s1 | 34.9% (inactive) |
| CCS(=O)(=O)NCCc1csc(-c2ccccc2)n1 | -4.2% (inactive) |
| CC(=O)Nc1ccc(-n2c(C)nc(=O)c(-c3ccccc3)c2C)cc1 | 2.9% (inactive) |
| CCC(C)NCC(O)COCc1ccc(Cl)cc1 (configuration not stated) | 9.9% (inactive) |
| CCn1cnc2c1c(=O)n(CC(=O)Nc1cc(C)on1)c(=O)n2Cc1ccccc1 | 0% (inactive) |
| COc1ccc(C(O)c2coc3ccc(O)c(CN(C)C)c23)cc1 (configuration not stated) | 8.4% (inactive) |
| OCCN1CCN(C(c2cccs2)c2ccc3cccnc3c2O)CC1 (configuration not stated) | 79.3% (active) |
| COC(=O)/C=C/S(=O)(=O)c1ccc(NC(C)=O)cc1 | 102% (active) |
| c1ccc(N2CCOCC2)c(Nc2nc3ccccc3n3cnnc23)c1 | -9.9% (inactive) |
| CCOc1ccc(OC(=O)c2cccnc2)cc1 | 4.1% (inactive) |
| CC1(C)Cc2c(C#N)c(SCc3ccccc3)nc(N3CCOCC3)c2CO1 | 18.9% (inactive) |
| Cc1ccc(Cn2nc(C)c(NC(=O)c3cc(-c4ccc5c(c4)OCO5)on3)c2C)cc1 | 16.2% (inactive) |
| CC1CN(c2nc3ccccc3nc2C(C#N)C(=O)OC2CCCCC2)CC(C)O1 (configuration not stated) | -26.1% (inactive) |

From PubChem BioAssay AID430 (Sanford-Burnham Center for Chemical Genomics, 2006)
